Holding throughout (experiment): DAPPL (digital affinity profiling via proximity ligation, sequencing); 10 mM Tris-HCl pH 7.5, 50 mM NaCl, 1 mM DTT, 4% glycerol, room temperature, 30 min; GST-TFs on glutathione beads, 16-mer random dsDNA library, 0.1% formaldehyde crosslink after washing; high values mean tight binding
In one test the target is T1, FEV (Homo sapiens, UniProt Q99581 1-238).
T1 sequence: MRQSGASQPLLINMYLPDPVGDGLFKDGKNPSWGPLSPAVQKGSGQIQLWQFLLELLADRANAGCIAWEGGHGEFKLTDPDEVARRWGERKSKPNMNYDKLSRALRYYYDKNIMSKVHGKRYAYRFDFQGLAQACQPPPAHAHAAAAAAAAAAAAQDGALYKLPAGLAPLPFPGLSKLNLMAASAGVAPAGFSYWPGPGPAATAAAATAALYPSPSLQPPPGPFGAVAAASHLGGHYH
The note with it: protein: recombinant; tags: N-terminal GST; dsDNA, one strand shown. A digest of the protocol: (§1)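 Binding signal is defined as a hexamer's read frequency for one factor over its frequency for the tag-only sample. To obtain reads, GST-fused human transcription factors were expressed in yeast, captured on glutathione beads, barcoded with DNA and pooled with that sample. Pools met 200 nmole of a 16-mer random double-stranded DNA library in Tris/NaCl/DTT/glycerol buffer for 30 min at room temperature before washing, 0.1% formaldehyde crosslinking, proximity ligation (BsaI/T4 ligase, 1 h, 37 °C), PCR and Illumina NextSeq500 sequencing.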

In the next test the target is ETV5 (Homo sapiens, UniProt P41161 1-510). The note with it: protein: recombinant; tags: N-terminal GST; dsDNA, one strand shown. A digest of the protocol:
as §1

The next test has as its target HSF1 (Homo sapiens, UniProt Q00613 1-529). The conditions noted are these: protein: recombinant; tags: N-terminal GST; chain copies: 3; dsDNA, one strand shown. A digest of the protocol: as §1
The target of the next test is T2, SPIC (Homo sapiens, UniProt Q8N5J4 1-248).
T2 sequence: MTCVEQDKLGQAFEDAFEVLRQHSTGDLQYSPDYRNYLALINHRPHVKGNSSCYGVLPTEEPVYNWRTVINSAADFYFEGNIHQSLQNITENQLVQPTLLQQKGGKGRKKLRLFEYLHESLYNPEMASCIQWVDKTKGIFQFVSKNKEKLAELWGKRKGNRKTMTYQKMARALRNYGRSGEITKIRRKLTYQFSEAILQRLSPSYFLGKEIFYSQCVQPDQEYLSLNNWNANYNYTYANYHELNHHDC
The conditions noted are these: protein: recombinant; tags: N-terminal GST; dsDNA, one strand shown. A digest of the protocol:
as §1

For the next test, the target named is ELF4 (Homo sapiens, UniProt Q99607 1-663). The conditions noted are these: protein: recombinant; tags: N-terminal GST; dsDNA, one strand shown. A digest of the protocol:
as §1

The next test deals with T3, ELK4 (Homo sapiens, UniProt P28324-2 1-405).
T3 sequence: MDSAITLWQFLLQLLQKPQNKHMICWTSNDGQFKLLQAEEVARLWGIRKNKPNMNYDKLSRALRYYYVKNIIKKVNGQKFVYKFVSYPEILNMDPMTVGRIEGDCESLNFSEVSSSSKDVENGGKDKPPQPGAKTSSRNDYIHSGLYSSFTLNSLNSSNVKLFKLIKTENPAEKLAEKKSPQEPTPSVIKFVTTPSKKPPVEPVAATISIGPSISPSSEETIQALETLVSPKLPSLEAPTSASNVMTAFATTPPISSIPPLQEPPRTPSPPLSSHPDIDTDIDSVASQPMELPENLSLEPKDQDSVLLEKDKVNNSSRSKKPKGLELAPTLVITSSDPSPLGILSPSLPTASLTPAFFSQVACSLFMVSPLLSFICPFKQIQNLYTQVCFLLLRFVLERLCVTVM
The conditions noted are these: protein: recombinant; tags: N-terminal GST; dsDNA, one strand shown. A digest of the protocol: as §1

A further test has as its target T4, ETV2 (Homo sapiens, UniProt O00321 1-342).
T4 sequence: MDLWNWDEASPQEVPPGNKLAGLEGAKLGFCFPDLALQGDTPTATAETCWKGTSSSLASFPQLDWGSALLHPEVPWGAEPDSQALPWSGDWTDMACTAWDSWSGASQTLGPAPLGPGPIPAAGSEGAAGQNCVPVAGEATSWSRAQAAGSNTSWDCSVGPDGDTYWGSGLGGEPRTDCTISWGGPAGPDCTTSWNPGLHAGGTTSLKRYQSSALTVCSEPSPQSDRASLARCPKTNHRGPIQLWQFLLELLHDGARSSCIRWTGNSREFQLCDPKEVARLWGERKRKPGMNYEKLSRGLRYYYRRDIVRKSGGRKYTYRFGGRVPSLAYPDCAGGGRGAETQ
The note with it: protein: recombinant; tags: N-terminal GST; dsDNA, one strand shown. A digest of the protocol:
as §1

Another test addresses T5, ELF3 (Homo sapiens, UniProt P78545 1-371).
T5 sequence: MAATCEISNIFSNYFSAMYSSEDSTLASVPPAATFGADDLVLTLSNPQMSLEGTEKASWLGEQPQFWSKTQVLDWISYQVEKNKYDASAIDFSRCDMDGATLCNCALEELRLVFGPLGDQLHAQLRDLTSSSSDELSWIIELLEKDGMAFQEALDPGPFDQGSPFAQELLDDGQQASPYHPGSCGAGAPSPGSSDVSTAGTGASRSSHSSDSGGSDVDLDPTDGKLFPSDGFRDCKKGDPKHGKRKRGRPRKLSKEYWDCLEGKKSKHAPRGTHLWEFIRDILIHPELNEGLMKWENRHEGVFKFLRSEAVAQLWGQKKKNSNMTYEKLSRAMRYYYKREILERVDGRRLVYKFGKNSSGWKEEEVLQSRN
The conditions noted are these: protein: recombinant; tags: N-terminal GST; dsDNA, one strand shown. A digest of the protocol: as §1

The next test concerns the target CRX (Homo sapiens, UniProt O43186 1-299). The conditions noted are these: protein: recombinant; tags: N-terminal GST; dsDNA, one strand shown. A digest of the protocol:
as §1

A further test deals with ETV1 (Homo sapiens, UniProt P50549 1-477). The conditions noted are these: protein: recombinant; tags: N-terminal GST; dsDNA, one strand shown. A digest of the protocol:
as §1

The next test concerns the target T6, ERF (Homo sapiens, UniProt P50548 1-548).
T6 sequence: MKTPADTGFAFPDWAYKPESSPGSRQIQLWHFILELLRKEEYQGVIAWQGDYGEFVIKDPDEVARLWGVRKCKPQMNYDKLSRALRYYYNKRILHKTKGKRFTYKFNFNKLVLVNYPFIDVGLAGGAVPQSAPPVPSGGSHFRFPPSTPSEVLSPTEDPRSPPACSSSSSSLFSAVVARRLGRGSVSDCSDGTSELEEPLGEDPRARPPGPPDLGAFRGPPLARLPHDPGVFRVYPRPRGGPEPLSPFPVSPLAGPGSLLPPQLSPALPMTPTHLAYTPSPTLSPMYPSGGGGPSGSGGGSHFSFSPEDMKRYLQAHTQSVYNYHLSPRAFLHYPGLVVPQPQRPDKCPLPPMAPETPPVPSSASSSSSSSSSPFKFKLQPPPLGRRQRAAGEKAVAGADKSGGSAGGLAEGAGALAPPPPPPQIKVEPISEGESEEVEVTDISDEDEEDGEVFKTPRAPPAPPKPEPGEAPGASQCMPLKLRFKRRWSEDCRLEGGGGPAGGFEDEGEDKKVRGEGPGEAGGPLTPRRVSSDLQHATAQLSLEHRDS
The conditions noted are these: protein: recombinant; tags: N-terminal GST; dsDNA, one strand shown. A digest of the protocol:
as §1

Another test has as its target T7, ETV3L (Homo sapiens, UniProt Q6ZN32 1-361).
T7 sequence: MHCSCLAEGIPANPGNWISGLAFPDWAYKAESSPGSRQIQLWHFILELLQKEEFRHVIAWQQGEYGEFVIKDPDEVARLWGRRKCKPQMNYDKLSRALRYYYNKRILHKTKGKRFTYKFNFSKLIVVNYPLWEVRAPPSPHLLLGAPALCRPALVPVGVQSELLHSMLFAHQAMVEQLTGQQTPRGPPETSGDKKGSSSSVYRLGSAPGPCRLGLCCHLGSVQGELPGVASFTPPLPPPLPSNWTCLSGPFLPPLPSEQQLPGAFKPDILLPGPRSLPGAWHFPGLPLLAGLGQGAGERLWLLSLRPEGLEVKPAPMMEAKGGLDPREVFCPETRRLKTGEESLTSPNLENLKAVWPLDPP
The conditions noted are these: protein: recombinant; tags: N-terminal GST; dsDNA, one strand shown. A digest of the protocol:
as §1

The target of the next test is T8, ETS2 (Homo sapiens, UniProt P15036 1-469).
T8 sequence: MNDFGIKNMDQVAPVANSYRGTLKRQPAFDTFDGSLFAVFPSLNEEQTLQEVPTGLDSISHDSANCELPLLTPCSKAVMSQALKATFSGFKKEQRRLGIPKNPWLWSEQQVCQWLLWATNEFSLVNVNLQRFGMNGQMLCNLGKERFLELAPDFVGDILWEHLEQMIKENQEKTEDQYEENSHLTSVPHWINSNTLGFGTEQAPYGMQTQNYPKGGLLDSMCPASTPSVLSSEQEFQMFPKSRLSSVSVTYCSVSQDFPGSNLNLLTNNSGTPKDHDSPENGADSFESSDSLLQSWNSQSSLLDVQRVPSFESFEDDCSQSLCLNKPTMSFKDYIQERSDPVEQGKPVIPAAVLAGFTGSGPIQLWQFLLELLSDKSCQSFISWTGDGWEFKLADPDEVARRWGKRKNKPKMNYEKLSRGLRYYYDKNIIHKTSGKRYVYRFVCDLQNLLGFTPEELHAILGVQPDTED
The conditions noted are these: protein: recombinant; tags: N-terminal GST; dsDNA, one strand shown. A digest of the protocol: as §1

Another test addresses T9, SPDEF (Homo sapiens, UniProt O95238 1-335).
T9 sequence: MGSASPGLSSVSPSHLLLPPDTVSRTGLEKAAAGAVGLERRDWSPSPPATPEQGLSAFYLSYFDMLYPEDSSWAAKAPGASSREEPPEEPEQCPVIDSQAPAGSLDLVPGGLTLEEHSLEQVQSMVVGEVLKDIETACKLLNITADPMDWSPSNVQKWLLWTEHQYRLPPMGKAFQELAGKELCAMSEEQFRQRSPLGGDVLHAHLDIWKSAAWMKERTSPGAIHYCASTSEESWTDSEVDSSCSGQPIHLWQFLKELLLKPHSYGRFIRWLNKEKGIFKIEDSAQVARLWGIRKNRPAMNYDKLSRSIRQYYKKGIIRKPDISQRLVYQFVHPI
The note with it: protein: recombinant; tags: N-terminal GST; dsDNA, one strand shown. A digest of the protocol:
as §1

The target in another test is T10, ETV7 (Homo sapiens, UniProt Q9Y603 1-341).
T10 sequence: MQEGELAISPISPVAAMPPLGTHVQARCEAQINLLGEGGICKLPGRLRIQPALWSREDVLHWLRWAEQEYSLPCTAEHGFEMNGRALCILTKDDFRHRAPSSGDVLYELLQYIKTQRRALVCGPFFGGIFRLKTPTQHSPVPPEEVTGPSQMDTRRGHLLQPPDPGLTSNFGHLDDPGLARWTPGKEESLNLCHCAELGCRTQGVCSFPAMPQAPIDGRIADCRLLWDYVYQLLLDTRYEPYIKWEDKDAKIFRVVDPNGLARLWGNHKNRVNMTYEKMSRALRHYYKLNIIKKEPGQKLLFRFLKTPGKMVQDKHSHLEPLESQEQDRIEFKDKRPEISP
The conditions noted are these: protein: recombinant; tags: N-terminal GST; dsDNA, one strand shown. A digest of the protocol: as §1

Another test concerns the target T11, ELF5 (Homo sapiens, UniProt Q9UKW6-2 1-255).
T11 sequence: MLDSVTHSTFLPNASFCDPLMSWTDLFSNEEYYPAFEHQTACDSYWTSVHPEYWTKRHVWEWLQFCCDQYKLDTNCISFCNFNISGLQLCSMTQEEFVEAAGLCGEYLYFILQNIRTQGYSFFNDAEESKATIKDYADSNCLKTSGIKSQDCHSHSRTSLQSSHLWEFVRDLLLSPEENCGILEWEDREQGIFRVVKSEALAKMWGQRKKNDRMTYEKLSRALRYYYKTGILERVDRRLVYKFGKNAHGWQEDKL
The note with it: protein: recombinant; tags: N-terminal GST; dsDNA, one strand shown. A digest of the protocol:
as §1

The next test concerns the target T12, ETV3 (Homo sapiens, UniProt P41162-2 1-143).
T12 sequence: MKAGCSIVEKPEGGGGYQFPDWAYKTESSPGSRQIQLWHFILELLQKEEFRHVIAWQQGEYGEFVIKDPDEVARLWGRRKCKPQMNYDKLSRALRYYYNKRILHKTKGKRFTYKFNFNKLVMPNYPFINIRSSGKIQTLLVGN
The note with it: protein: recombinant; tags: N-terminal GST; dsDNA, one strand shown. A digest of the protocol: as §1

The next test deals with ETV6 (Homo sapiens, UniProt P41212 1-452). The conditions noted are these: protein: recombinant; tags: N-terminal GST; dsDNA, one strand shown. A digest of the protocol:
as §1

Chain of CRX (O43186 whole entry): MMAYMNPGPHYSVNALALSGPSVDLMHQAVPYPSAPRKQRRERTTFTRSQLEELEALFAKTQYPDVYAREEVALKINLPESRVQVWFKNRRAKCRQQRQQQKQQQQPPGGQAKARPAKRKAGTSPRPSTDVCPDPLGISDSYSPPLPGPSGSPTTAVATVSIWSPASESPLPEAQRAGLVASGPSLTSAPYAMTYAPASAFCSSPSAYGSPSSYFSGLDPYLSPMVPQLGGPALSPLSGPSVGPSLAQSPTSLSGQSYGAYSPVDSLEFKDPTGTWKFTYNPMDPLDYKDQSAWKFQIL
Chain of ELF4 (Q99607 whole entry): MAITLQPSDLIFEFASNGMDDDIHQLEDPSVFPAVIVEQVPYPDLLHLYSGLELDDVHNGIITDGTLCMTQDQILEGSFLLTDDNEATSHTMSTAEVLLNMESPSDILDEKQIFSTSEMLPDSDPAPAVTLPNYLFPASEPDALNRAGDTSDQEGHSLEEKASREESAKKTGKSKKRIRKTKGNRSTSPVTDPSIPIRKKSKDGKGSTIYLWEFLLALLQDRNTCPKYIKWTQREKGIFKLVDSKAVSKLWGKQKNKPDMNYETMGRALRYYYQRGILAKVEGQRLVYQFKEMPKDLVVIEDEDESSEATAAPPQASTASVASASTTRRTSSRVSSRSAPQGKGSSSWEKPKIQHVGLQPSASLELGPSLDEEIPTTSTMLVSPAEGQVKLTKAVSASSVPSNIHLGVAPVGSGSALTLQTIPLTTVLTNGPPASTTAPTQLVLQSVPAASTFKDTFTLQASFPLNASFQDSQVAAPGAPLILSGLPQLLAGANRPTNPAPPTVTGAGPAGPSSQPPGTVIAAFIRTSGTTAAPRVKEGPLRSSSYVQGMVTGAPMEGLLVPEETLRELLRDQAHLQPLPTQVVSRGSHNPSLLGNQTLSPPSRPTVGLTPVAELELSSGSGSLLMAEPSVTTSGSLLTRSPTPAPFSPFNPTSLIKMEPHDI
Chain of ETV1 (P50549 whole entry): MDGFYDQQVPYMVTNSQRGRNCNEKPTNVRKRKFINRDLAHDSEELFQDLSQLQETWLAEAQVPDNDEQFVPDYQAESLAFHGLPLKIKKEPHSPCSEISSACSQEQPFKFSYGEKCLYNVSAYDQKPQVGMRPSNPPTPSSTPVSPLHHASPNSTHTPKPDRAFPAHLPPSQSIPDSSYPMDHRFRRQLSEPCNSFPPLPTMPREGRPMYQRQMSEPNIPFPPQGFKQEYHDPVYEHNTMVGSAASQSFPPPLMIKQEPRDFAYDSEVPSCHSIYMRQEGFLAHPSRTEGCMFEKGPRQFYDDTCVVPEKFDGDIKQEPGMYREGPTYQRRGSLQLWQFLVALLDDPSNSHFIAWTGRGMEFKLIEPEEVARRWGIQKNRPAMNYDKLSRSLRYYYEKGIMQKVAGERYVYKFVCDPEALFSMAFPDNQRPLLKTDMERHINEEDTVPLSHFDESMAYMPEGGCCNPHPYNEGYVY
Chain of ETV5 (P41161 whole entry): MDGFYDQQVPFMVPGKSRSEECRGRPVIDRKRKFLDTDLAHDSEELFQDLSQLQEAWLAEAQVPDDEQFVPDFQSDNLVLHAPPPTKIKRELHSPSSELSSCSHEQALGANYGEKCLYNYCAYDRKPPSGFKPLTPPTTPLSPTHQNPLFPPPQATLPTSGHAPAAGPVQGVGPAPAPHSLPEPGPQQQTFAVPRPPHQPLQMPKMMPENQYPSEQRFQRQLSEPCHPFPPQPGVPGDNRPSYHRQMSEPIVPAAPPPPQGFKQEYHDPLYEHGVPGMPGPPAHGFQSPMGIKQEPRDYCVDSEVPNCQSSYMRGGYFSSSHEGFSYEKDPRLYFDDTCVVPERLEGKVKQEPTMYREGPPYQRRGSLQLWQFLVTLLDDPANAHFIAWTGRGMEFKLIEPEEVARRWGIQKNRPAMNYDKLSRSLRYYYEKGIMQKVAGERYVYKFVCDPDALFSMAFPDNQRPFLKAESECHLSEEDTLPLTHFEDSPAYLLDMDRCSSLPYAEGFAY
Chain of ETV6 (P41212 whole entry): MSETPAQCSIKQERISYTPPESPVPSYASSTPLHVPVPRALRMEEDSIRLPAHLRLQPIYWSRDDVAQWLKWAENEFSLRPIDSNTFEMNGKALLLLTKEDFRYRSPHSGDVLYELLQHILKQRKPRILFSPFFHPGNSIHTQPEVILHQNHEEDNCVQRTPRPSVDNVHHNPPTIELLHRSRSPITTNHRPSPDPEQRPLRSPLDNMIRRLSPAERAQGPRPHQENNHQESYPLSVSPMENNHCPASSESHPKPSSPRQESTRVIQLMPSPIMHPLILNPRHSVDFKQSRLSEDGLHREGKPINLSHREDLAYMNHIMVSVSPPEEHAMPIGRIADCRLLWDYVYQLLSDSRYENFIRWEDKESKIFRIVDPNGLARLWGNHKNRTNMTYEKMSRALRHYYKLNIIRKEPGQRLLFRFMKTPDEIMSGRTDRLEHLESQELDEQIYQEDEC
Chain of HSF1 (Q00613 whole entry): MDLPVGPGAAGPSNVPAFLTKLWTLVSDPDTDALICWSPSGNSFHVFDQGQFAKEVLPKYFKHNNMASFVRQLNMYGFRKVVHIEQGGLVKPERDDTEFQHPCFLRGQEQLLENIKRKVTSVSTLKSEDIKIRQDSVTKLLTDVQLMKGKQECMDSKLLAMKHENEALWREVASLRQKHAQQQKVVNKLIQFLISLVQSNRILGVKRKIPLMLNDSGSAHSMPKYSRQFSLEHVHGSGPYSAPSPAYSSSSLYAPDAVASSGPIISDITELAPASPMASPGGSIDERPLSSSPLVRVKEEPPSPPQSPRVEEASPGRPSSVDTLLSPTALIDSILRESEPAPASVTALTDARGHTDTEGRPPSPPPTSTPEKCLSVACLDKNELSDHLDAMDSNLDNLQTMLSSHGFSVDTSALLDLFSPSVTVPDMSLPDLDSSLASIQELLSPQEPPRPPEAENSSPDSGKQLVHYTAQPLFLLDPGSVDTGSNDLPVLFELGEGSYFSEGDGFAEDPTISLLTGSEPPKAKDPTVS

For the sequence TGACTT, the binding signal in the test with FEV is 1.59 fold enrichment (6-mer frequency, TF over GST control); in the test with ETV5 it was 1.52 fold enrichment (6-mer frequency, TF over GST control); in the test with HSF1, 1.15 fold enrichment (6-mer frequency, TF over GST control); with SPIC, 1.37 fold enrichment (6-mer frequency, TF over GST control); in the test with ELF4, 1.45 fold enrichment (6-mer frequency, TF over GST control); in the test with ELK4, 1.4 fold enrichment (6-mer frequency, TF over GST control). The binding signal with ETV2 is 1.44 fold enrichment (6-mer frequency, TF over GST control); in the test with ELF3, 1.55 fold enrichment (6-mer frequency, TF over GST control); with CRX, 1.29 fold enrichment (6-mer frequency, TF over GST control); with ETV1, 1.47 fold enrichment (6-mer frequency, TF over GST control); in the test with ERF, 1.45 fold enrichment (6-mer frequency, TF over GST control); with ETV3L, 1.4 fold enrichment (6-mer frequency, TF over GST control). For the same sequence, the binding signal with ETS2 was 1.53 fold enrichment (6-mer frequency, TF over GST control); with SPDEF, 1.24 fold enrichment (6-mer frequency, TF over GST control); with ETV7 it was 1.48 fold enrichment (6-mer frequency, TF over GST control); with ELF5, 1.56 fold enrichment (6-mer frequency, TF over GST control); with ETV3, 1.46 fold enrichment (6-mer frequency, TF over GST control); with ETV6 it was 1.39 fold enrichment (6-mer frequency, TF over GST control).

The values are drawn from PMC7862700, “An all-to-all approach to the identification of sequence-specific readers for epigenetic DNA modifications on cytosine”.
